Bioassay records (PubChem BioAssay)
In the library only some 3.1% were active in any assay of this set; here they are far more common.
PTAP TSG101 blk – blocks PTAP/TSG101 interaction to inhibit HIV-1 budding | Q99816 | Fluorescence polarization, FITC-PTAP peptide / Tsg101 binding | Potency, µM (titrated, usually from 115 µM), usual class: inhibitors | 340,000 tested, under 10 active; active = well fitted inhibition curve with a large enough effect in the main read-out, with a control signal flat, not every such curve was filed as active; inconclusive = small, poorly fitted or top-dose-only effect, or effect the other way, or a change in a side signal; inactive = no such curve, though single readings can be large or run the other way
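Steps: Tsg101 binding domain dispensed (10 uM final), compounds pinned in DMSO, FITC-labeled PTAP-motif peptide added (50 nM final); after 20 min binding at room temperature, polarization measured.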
PLK1 PBD block – blocks phosphopeptide binding to human PLK1 polo-box domain; P53350; Plk1 PBD binding of FITC phosphopeptide, fluorescence polarization; Potency, µM, actives largely listed as inhibitors; 2.8% of 360,000 active; also: series mostly up to about 57 µM; nearly all actives have a fitted effect of over 65% in size
VDR inhibitor – blocks the human vitamin D receptor; P11473; VDR-SRC2-3 peptide fluorescence polarization, 2 h; Potency, µM, hits mostly inhibitors; 0.93% of 400,000 active
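Fluorescence polarization assay of small-molecule disruption of VDR binding to coregulator peptide SRC2-3. Compounds and controls pin-transferred, then read after 2 h incubation at ambient room temperature.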
TSHR antagonist – antagonists of human thyroid stimulating hormone receptor; P16473; TSHR-expressing cells, TSH-stimulated cAMP HTRF, 2 h; hits give low values; activity change, negative = inhibition, % at 11.5 µM; 0.2% of 330,000 active; AID 504810;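 active = activity change below a set negative limit, meaning inhibition stronger than a set level, cut at about -70% in these data; inconclusive = activity change between two set negative limits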
Target sequence (P16473 whole entry, looked up): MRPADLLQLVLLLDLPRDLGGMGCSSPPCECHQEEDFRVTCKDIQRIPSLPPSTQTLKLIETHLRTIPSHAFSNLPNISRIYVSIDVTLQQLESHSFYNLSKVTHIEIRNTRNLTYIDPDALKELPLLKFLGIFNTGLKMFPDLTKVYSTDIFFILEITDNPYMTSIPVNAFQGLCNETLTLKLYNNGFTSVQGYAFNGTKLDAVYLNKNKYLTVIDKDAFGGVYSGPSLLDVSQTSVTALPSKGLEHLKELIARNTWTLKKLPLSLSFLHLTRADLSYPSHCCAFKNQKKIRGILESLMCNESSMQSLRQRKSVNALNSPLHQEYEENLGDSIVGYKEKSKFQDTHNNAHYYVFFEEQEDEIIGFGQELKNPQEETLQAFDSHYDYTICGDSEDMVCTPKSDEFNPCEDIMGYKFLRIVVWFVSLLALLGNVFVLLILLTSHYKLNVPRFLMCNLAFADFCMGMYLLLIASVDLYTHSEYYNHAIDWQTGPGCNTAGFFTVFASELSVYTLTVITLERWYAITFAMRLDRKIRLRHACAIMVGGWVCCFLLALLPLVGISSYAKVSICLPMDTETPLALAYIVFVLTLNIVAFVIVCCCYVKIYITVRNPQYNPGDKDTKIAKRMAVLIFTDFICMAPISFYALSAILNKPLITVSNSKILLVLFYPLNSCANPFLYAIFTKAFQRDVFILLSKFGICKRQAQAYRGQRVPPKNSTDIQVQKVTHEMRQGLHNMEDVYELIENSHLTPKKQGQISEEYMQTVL
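Freshly harvested TSHR cells receive pin-tooled compound, then EC80 TSH at 4nM final. After 2 hours at 37 deg C, antibody in lysis buffer and cAMP-d2 are added; 30 minutes at ambient temperature precede the HTRF read.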
uPA generation – blocks generation of uPA at the cell surface | cell surface uPA generation assay, qHTS | Potency, µM (highest dose often 38.3 µM), usual class: inhibitors | 0.31% of 330,000 active | AID 540303; active = well fitted inhibition curve with a large enough effect; inconclusive = small, poorly fitted or top-dose-only effect; inactive = no such curve, though single readings can be large or run the other way; tested in mouse RAW 264.7 cells; also: nearly all actives have a fitted effect of over 55% in size
Of the large screens only hits and unclear results are named; the others gave an inactive call; ! = not active in a repeat. Unless noted, calls follow the shape of the dose curve; as a rule, active = well fitted curve in the direction sought with a large enough effect; inconclusive = small, poorly fitted or top-dose-only effect, or another doubt; inactive = no such curve, though single readings can be large; an effect the other way counts as inactive or inconclusive.

COc1ccc2ccc(O)c(CN(C)CC(=O)Nc3ccccc3C(F)(F)F)c2c1	PLK1 PBD block 11µM, VDR inhibitor inconclusive
CCOCCOC(=O)c1[nH]c2c(c1C)C(=O)CC(c1cccs1)C2 (centres undefined)	none
CC1Sc2ccc(S(=O)(=O)CCC(=O)N3CCc4ccccc43)cc2NC1=O (centres undefined)	PLK1 PBD block 30µM
CN(N)C(=S)NCc1ccccc1	none
S=C(NCc1ccco1)N1CCN(Cc2ccco2)CC1	none
CCC(=O)NC(=S)Nc1ccccc1C(=O)OC	none
COc1cc2oc(=O)ccc2cc1-c1c(OC)ccc2ccc(=O)oc12	uPA generation 8.91µM
Cc1ccc(NC(=O)Cn2cnc3c(oc4ccccc43)c2=O)cc1Cl	none (no result: PTAP TSG101 blk, PLK1 PBD block, TSHR antagonist, uPA generation)
CN(C)C(=S)NCc1ccccc1	PLK1 PBD block 2.67µM, VDR inhibitor inconclusive
CCn1nc(C(=O)OCC(=O)c2ccc3c(c2)OCCO3)c2ccccc2c1=O	PLK1 PBD block 21.2µM, VDR inhibitor inconclusive
Cc1ccc(-n2sc3ccccc3c2=O)cc1S(=O)(=O)N1CCCCC1	PLK1 PBD block 0.84µM, VDR inhibitor inconclusive, uPA generation inconclusive
C=CCOn1c(=O)c(-c2cc3ccccc3o2)[n+]([O-])c2ccccc21	PTAP TSG101 blk inconclusive, PLK1 PBD block 30µM
CCc1ccc(S(=O)(=O)Nc2c(NC3CCCCC3)c3ccccc3oc2=O)cc1	none
CN(CC1CCCO1)S(=O)(=O)c1ccc(C(=O)Nc2ccccc2F)cc1 (centres undefined)	none (no result: TSHR antagonist)
N#CCC(=O)Nc1ccc(C(=O)OCC(=O)Nc2ccc3ccccc3c2)cc1	none
O=C(Cn1cc2c(n1)CCCC2)NCc1cccnc1	none
O=C(Nc1nc(-c2ccccn2)cs1)c1cc(S(=O)(=O)N2CCOCC2)ccc1F	PLK1 PBD block inconclusive, uPA generation 10µM
Cc1ccc(Nc2c(-c3ccc(C)o3)nc3cnccn23)cc1	PLK1 PBD block 14µM, VDR inhibitor 71µM
CCOC(=O)C1CCN(C(=O)CCc2nnc3ccc(N4CCC(C)CC4)nn23)CC1	PLK1 PBD block 24µM, VDR inhibitor inconclusive
COc1cc(C(C2=C(O)CC(C)(C)CC2=O)C2C(=O)CC(C)(C)CC2=O)cc(OC)c1OC (centres undefined)	PLK1 PBD block 19µM, VDR inhibitor inconclusive
O=C(Nc1nnc(Cc2ccccc2)s1)C1CCN(C(=O)c2ccco2)CC1	PLK1 PBD block 26.7µM
COC(=O)[C@H](Cc1ccccc1)NC(=O)O[C@@H]1Cc2cc(OC)ccc2O[C@H]1c1cccc(OC)c1	none (no result: PTAP TSG101 blk, PLK1 PBD block, TSHR antagonist, uPA generation)
COc1ccc(CNC(=O)CN2C(=O)COc3ccc(S(=O)(=O)N4CCCCCC4)cc32)cc1	none (no result: PTAP TSG101 blk, PLK1 PBD block, TSHR antagonist, uPA generation)
COCCn1c2nc(=O)n(-c3ccccc3)c(=O)c-2nc2ccccc21	PLK1 PBD block 3.77µM (no result: PTAP TSG101 blk, VDR inhibitor, TSHR antagonist, uPA generation)
O=C(O)c1cnn(-c2nc(-c3ccc(Cl)c(Cl)c3)cs2)c1C(F)(F)F	PLK1 PBD block 26.7µM, VDR inhibitor inconclusive
O=C(COc1ccccc1F)Nc1ccc2oc(-c3cccc(Cl)c3)nc2c1	none (no result: PTAP TSG101 blk, PLK1 PBD block, TSHR antagonist, uPA generation)
COC(=O)[C@H](C)NC(=O)Nc1ccc(S(N)(=O)=O)cc1	none
Cc1nc(N(C)C)c2sc(=S)n(-c3ccccc3)c2n1	PLK1 PBD block 27µM
Cc1ccc(S(=O)(=O)N2CC=C(C(=O)NC3CC3)CC2)cc1	PLK1 PBD block 21µM
O=C(O)c1ccc2c(=O)n(Cc3ccccc3)c(SCc3ccc([N+](=O)[O-])cc3)nc2c1	PLK1 PBD block inconclusive, VDR inhibitor 79.4µM
COc1ccc2c(C)cc(C)nc2n1	none
Cc1ccc(NC(=O)Cn2c(=S)[nH]c3ccccc32)cc1	PLK1 PBD block 23.8µM
COCc1nnc(NC(=O)CSCc2ccccc2)s1	PLK1 PBD block 21.2µM
NC(=O)CC(NC(=O)c1cccc(Br)c1)c1ccc(NC2CCC2)c([N+](=O)[O-])c1 (centres undefined)	none
COc1cc(C(C2C(=O)CC(C)(C)CC2=O)C2C(=O)CC(C)(C)CC2=O)ccc1O	PLK1 PBD block inconclusive, VDR inhibitor inconclusive
CN(C)c1ccc(-c2nc(-c3cc4cc(Cl)ccc4oc3=O)cs2)cc1	none (no result: PTAP TSG101 blk, PLK1 PBD block, TSHR antagonist, uPA generation)
O=C(O)c1cccc(S(=O)(=O)Nc2ccc3oc(=O)sc3c2)c1	PLK1 PBD block inconclusive, VDR inhibitor 89.1µM
O=c1c2ccccc2sn1-c1ccc(S(=O)(=O)N2CCCCC2)cc1	PLK1 PBD block 1.3µM (no result: TSHR antagonist)
CCOC(=O)Cc1csc(NC(=O)c2cc(C)c(C)s2)n1	none
CN(C)S(=O)(=O)Nc1cc(Cl)cc(Cl)c1	PLK1 PBD block 29.9µM
Cc1ccc(-c2nc3cnccn3c2Nc2ccccc2)o1	VDR inhibitor inconclusive
O=C(Cc1cccs1)Nc1nnc(Cc2ccccc2)s1	PLK1 PBD block 26.7µM
CCCCCCCCCCC/C=C\C/C=C\CCCC(=O)O	none (no result: PTAP TSG101 blk, PLK1 PBD block, TSHR antagonist, uPA generation)
Cc1ccc(Cc2ccc(C(=O)NNC(N)=S)o2)cc1	PLK1 PBD block 27µM
COc1cc(C=O)ccc1OC(=O)c1cccnc1	none
Cn1c(-c2sccc2OCc2ccc(Cl)cc2Cl)n[nH]c1=S	PLK1 PBD block 26.7µM
CCN1C(=O)/C(=C\c2ccc(-c3cccc(C(=O)OC)c3)o2)SC1=Nc1ccc(C(=O)O)cc1	none (no result: PTAP TSG101 blk, PLK1 PBD block, VDR inhibitor, uPA generation)
CCCN1CCC(=O)N(CCSc2ccc(NC(C)=O)cc2)CC1	none
Nc1cccn2c(-c3ccc(Cl)cc3)cnc12	PLK1 PBD block 27µM
CC[C@@H]1O[C@]2(C=C[C@@H]1C)C[C@H]1C[C@H](CC=C(C)[C@@H](O[C@@H]3C[C@H](OC)[C@H](O[C@@H]4C[C@H](OC)[C@H](O)[C@H](C)O4)[C@H](C)O3)[C@@H](C)C=CC=C3CO[C@@H]4[C@@H](O)C(C)=C[C@@H](C(=O)O1)[C@]34O)O2	none (no result: PTAP TSG101 blk, PLK1 PBD block, TSHR antagonist, uPA generation)
COc1cc(-c2nnc3sc(Cc4ccccc4)nn23)cc(OC)c1OC	PLK1 PBD block 27µM
CCCCN1CCc2c([nH]c3c(C)cccc23)C1=O	PLK1 PBD block 3.4µM, VDR inhibitor 14µM
CC(/C=C1\SC(=S)N(CCC(=O)Nc2cccc(C(=O)O)c2)C1=O)=C\c1ccccc1	PLK1 PBD block 24µM, VDR inhibitor inconclusive
Cc1ccc(COc2ccsc2-c2n[nH]c(=S)n2C)cc1	none
CN(NC(=O)c1ccco1)c1nc2ccccc2nc1C(F)(F)F	TSHR antagonist -76
CC(C)OC(=O)c1ccc(N2CCN(c3ccc(F)cc3)CC2)nc1	PLK1 PBD block 27µM, VDR inhibitor inconclusive
O=C(Nc1cccc(S(=O)(=O)N2CCCCC2)c1)c1ccc2c(=O)n3c(nc2c1)CCCCC3	TSHR antagonist -77.4
CCCCC(=O)Nc1ncc([N+](=O)[O-])s1	none
O=C1C(SCCO)=C(SCCO)C(=O)c2ccccc21	PTAP TSG101 blk inconclusive, PLK1 PBD block 2.12µM, VDR inhibitor 5.62µM, TSHR antagonist -86.5!
Cc1ccc(/C=N/N2CCOCC2)s1	none
O=C(CSc1ccccn1)N1CCCC(Nc2ccccc2)C1 (centres undefined)	PLK1 PBD block inconclusive
COc1ccc(-n2nc3c(N4CCC(C(=O)NCCc5ccco5)CC4)nnc(C)c3c2C)cc1	PLK1 PBD block 27µM, uPA generation inconclusive
COc1ccc(/C(C)=N/Nc2cccc(C(=O)O)c2)cc1OC	none
COc1cc(C(c2c(C(=O)O)[nH]c3ccccc23)c2c(C(=O)O)[nH]c3ccccc23)ccc1OCc1ccccc1	PLK1 PBD block 8.4µM
